Screening data as filed in PubChem BioAssay.
AmpC detergent = AmpC beta-lactamase inhibition with detergent present. P00811. AmpC hydrolysis of nitrocefin, absorbance 480 nm, 0.01% Triton. Potency, µM (titrated, usually from 114 µM), most hits filed as inhibitors. 0.041% of 370,000 active; also: nearly all actives have a fitted effect of over 25% in size
Target sequence (P00811 whole entry, looked up): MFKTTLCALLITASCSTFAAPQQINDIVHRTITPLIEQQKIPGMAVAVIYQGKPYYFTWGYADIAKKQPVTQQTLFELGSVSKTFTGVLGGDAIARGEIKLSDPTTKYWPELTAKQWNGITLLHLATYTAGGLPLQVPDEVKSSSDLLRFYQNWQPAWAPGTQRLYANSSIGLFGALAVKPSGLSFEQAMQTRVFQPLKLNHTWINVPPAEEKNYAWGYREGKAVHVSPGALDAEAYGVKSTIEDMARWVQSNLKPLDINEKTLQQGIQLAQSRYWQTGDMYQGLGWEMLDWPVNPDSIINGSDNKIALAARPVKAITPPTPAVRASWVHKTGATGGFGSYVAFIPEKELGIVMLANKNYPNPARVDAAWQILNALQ
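AmpC (5.3 nM in the dispensed reagent) in 20 mM phosphate pH 7.0 with 0.01% (detergent screen) or 0.0001% Triton X-100 was preincubated with compounds for 15 min at room temperature. Nitrocefin was then added from an 800 uM solution, and hydrolysis was followed at 480 nm.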
AmpC no deterg = AmpC beta-lactamase inhibition without detergent; P00811; AmpC nitrocefin hydrolysis, absorbance 480 nm, 0.0001% Triton; Potency, µM (titrated, usually from 57.1 µM), usual class: inhibitors; 0.52% of 330,000 active; also: nearly all actives have a fitted effect of over 20% in size
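20 mM phosphate pH 7.0 + 0.01% (detergent screen) or 0.0001% Triton X-100; 5.3 nM AmpC reagent; cpd preinc 15 min RT; nitrocefin (800 uM stock) to start; A480 q20 s × 4 min; Activity was normalised to no-enzyme and no-compound control wells.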
SARS PLP yeast = blocks SARS-CoV papain-like protease in a yeast assay; Potency, µM (doses to about 32.9 µM), most hits filed as activators; S. cerevisiae expressing SARS-CoV PLpro, growth rescue; 0.19% of 330,000 active; calls by dose curve; also: nearly all actives have a fitted effect of over 55% in size
Pf growth 96h = P. falciparum growth inhibition at 96 hours; P. falciparum luciferase reporter growth, 96 h; Potency, µM (highest dose often 28.7 µM), most hits filed as inhibitors; 6.9% of 320,000 active
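Infected RBCs, 2% Hct / 0.05% parasitemia final; luciferase-reporter P. falciparum; cpd 96 h, 37 C, 5% CO2; luciferase detection reagent; luminescence.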
Pf growth 48h = P. falciparum growth inhibition at 48 hours (one generation). P. falciparum luciferase growth in erythrocytes, 48 h. AID 504832. 5.9% of 310,000 active. Potency, µM (titrated, usually from 28.7 µM), most hits filed as inhibitors
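Compounds are pin-transferred into medium, infected erythrocytes (2% hematocrit, 0.1% parasitemia final) are added, and plates sit one parasite generation at 37 C in 5% CO2. Detection reagent is then added and luminescence measured.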
Sm TGR inh = S. mansoni TGR enzyme inhibition; Q962Y6; purified TGR, DTNB reduction, TNB absorbance 405 nm; Potency, µM (series often up to 114 µM), most hits filed as inhibitors; 3% of 360,000 active; AID 485364; also: nearly all actives have a fitted effect of over 60% in size
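Kinetic colorimetric format: TGR-catalysed, NADPH-driven DTNB reduction monitored via TNB absorbance. Enzyme dispensed at 20 nM; compound exposure 15 min at room temperature before reaction start.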
Of the large screens only hits and unclear results are named; the others gave an inactive call. Compounds with a hit are over-represented: about 12% of the library has one in this group of screens. Unless noted, calls follow the shape of the dose curve; as a rule, active = well fitted curve in the direction sought with a large enough effect; inconclusive = small, poorly fitted or top-dose-only effect, or another doubt; inactive = no such curve, though single readings can be large; an effect the other way counts as inactive or inconclusive.

Cc1ccc(CN(C)C(=O)c2cccc(S(=O)(=O)N3CCCC3)c2)o1	none (no result: AmpC detergent, Pf growth 96h, Pf growth 48h, Sm TGR inh)
COc1ccc(C2SCC(=O)N2c2nnc(C34CC5CC(CC(C5)C3)C4)s2)cc1 (centres undefined)	AmpC detergent inconclusive
CCOc1ncccc1C(=O)OCC(=O)Nc1cccc(S(N)(=O)=O)c1	none
COc1cc(OC)c(N2CC(C(=O)NCCC3=CCCCC3)CC2=O)cc1Cl (centres undefined)	Pf growth 96h inconclusive
COC(=O)CCCC1=CC2=C(c3ccccc3)C(=O)C(C)(OC(=O)C3CCCC3)C(=O)C2=CN1CC1CC1 (centres undefined)	Pf growth 96h 8.28µM, Pf growth 48h inconclusive, Sm TGR inh 28.2µM
COc1ccccc1N1C(=O)c2ccc(C(=O)Nc3ccc(C(=O)O)cc3)cc2C1=O	Sm TGR inh 89µM
COc1ccc2cc3cc(C(=O)N4CCCC(C)C4)oc3nc2c1 (centres undefined)	Pf growth 96h 12µM
c1csc(COc2ccccc2CNC2CCCCC2)c1	Pf growth 48h inconclusive
CCc1ccc(NC(=O)N2c3ccccc3Sc3ccccc32)cc1	none (no result: AmpC no deterg, SARS PLP yeast, Pf growth 96h, Pf growth 48h)
COc1ccccc1NC(=S)NC1CCCCC1	Pf growth 96h 9.28µM
Cc1ccc(NC(=O)C(=O)NCC(c2cccnc2)N2CCN(C)CC2)cc1C (centres undefined)	none (no result: AmpC no deterg, SARS PLP yeast, Pf growth 96h, Pf growth 48h)
CCOC(=O)c1ccc(N2CCN(c3cc(C)ccc3C)CC2)c(NC(=O)Nc2ccccc2)c1	none (no result: AmpC no deterg, SARS PLP yeast, Pf growth 96h, Pf growth 48h)
C/C=C/c1ccc(OCC(=O)Nc2cc(OC)c(OC)c(OC)c2)c(OC)c1	Pf growth 96h inconclusive
Cc1cc(C)c(S(=O)(=O)n2ccc(-c3ccc(OCCN(C)c4ccccn4)cc3)n2)c(C)c1	Pf growth 96h 7.38µM, Pf growth 48h 1.85µM
O=C(Nc1ccncc1)Nc1ccc(F)cc1F	Pf growth 48h 9.3µM
C[C@@H]1C[C@H]2[C@@H]3C[C@H](F)C4=CC(=O)C=C[C@]4(C)[C@@]3(F)[C@@H](O)C[C@]2(C)[C@@]1(O)C(=O)COC(=O)C(C)(C)C	Pf growth 48h inconclusive
CCCCCCCNC(=O)C1(CC2CC(c3cccc(Br)c3)=NO2)CCN(C(=O)Cc2ccc(F)cc2)CC1 (centres undefined)	AmpC detergent inconclusive, Pf growth 96h 10.4µM, Pf growth 48h 7.38µM
O=C(Cn1ncc2c3ccccc3n(Cc3cccc(Cl)c3)c2c1=O)N1CCC2(CC1)OCCO2	Pf growth 96h 4.65µM, Pf growth 48h 4.15µM
CCCCn1c(=N)n(CC(O)c2ccccc2)c2ccccc21 (centres undefined)	Pf growth 96h 13µM, Pf growth 48h 2.1µM
CCn1c(=O)c2cc(C(=O)NCCCN3CCN(c4ccc(F)cc4)CC3)sc2c2ccccc21	none (no result: AmpC no deterg, SARS PLP yeast, Pf growth 96h, Pf growth 48h)
CCOC(=O)C1=C(C)NC(=O)NC1c1ccc(N(CC)CC)cc1 (centres undefined)	Pf growth 96h inconclusive (no result: Pf growth 48h)
O=C1C(=O)N(CCN2CCOCC2)C(c2ccncc2)/C1=C(/O)c1ccc2c(c1)OCO2 (centres undefined)	AmpC detergent inconclusive, Pf growth 96h 8.28µM, Sm TGR inh inconclusive
COc1cc(OC)c(OC)cc1/C=N/NC(=O)C[n+]1ccccc1	none
Cc1ccc(OCc2nnc(NC(=O)c3ccco3)s2)cc1	AmpC detergent inconclusive (no result: Pf growth 48h)
COC(=O)C1CCCN1S(=O)(=O)c1ccc2ccccc2c1 (centres undefined)	Pf growth 48h 10µM (no result: Pf growth 96h)
CC1CCCCN1C(=O)CSc1nc2ccccc2n1CC(=O)N1CCc2ccccc21 (centres undefined)	Pf growth 48h inconclusive
CCOc1ccc(NC(=O)CC2C(=O)N(c3ccc(F)cc3)C(=O)N2CCc2sccc2C)cc1 (centres undefined)	none (no result: AmpC no deterg, SARS PLP yeast, Pf growth 96h, Pf growth 48h)
Cc1cc(C)nc(NC(=NCCc2c[nH]c3ccccc23)NC(=O)C(C)(C)C)n1	Pf growth 96h 4.65µM, Pf growth 48h 10.4µM
CC(=O)NC1(c2nnnn2CCOC(=O)Nc2ccc(Cl)cc2)CCCC1	none
COc1ccc(OC)c(NC2c3ccccc3C(=O)N2c2cccnc2)c1 (centres undefined)	SARS PLP yeast inconclusive (no result: Pf growth 48h)
COc1ccc([C@H]2CC(=O)C=C(c3ccccc3Oc3ccccc3)C2)cc1	Pf growth 96h inconclusive, Pf growth 48h 10.4µM
O=C(CCS(=O)(=O)c1cccc2nonc12)Nc1c(F)cccc1F	AmpC detergent inconclusive, Sm TGR inh 11.2µM (no result: AmpC no deterg, SARS PLP yeast, Pf growth 96h, Pf growth 48h)
CC1(C)Cc2nc3nc(SCC(=O)Nc4ccccc4)nc(N)c3cc2CO1	none
O=[N+]([O-])c1nn(-c2ccc3c(c2)OCCO3)n(O)c1=NCCC1=CCCCC1	Pf growth 96h inconclusive, Sm TGR inh 25.1µM
O=S(=O)(c1ccccc1)c1nnn2c1nc(NC1CCCCC1)c1sccc12	none (no result: AmpC no deterg, SARS PLP yeast, Pf growth 96h, Pf growth 48h)
CCOC(=O)C1=C(C)NC(C)=C(C(=O)OCCNC(=O)c2cccnc2)C1c1cccc([N+](=O)[O-])c1 (centres undefined)	Pf growth 96h 9.3µM, Pf growth 48h inconclusive
COc1ccccc1NC(=S)N(Cc1ccco1)Cc1cc2cc(C)c(C)cc2[nH]c1=O	AmpC detergent inconclusive, Pf growth 96h 2.1µM, Pf growth 48h 13µM
Cc1occc1-c1nnc(SCC(=O)c2ccc3c(c2)OCCO3)n1CC1CCCO1 (centres undefined)	Sm TGR inh 50µM
CC(C)(C)NC(=O)COC(=O)c1c2c(nc3ccccc13)CCC2	Pf growth 96h 5.2µM, Pf growth 48h inconclusive
Cc1ccc(NC(=O)Cn2cnc3sc(C(=O)NCCN(C)C)c(C)c3c2=O)cc1Cl	Pf growth 96h 12µM, Pf growth 48h inconclusive
CCOCc1cnc(C)nc1NCC(=O)c1c(C)[nH]c2cc(C)ccc12	Pf growth 96h 0.294µM, Pf growth 48h 0.828µM
COc1ccc(CC2(CO)CCN(S(=O)(=O)c3c(C)nn(C)c3C)CC2)cc1	none
COc1ccc(-c2cccc(C3CC=CC4C3C(=O)N(Cc3ccccc3)C4c3ccc4ccccc4c3)c2)cc1 (centres undefined)	Pf growth 96h 15µM, Pf growth 48h 9.3µM
COc1cn(-c2ccccc2)nc1C(=O)NCc1ccccc1	none
Cc1ccc(C2(CC(=O)O)CCOC(C)(C)C2)cc1 (centres undefined)	Pf growth 96h 9.28µM
COc1ccc(-n2nc(C(=O)NCC(=O)N3CCCCCC3)c3ccccc3c2=O)cc1OC	Pf growth 96h 2.94µM
